# ± gives the standard deviation of the averaged measurements.
# How the values were obtained:
# [1] = test system: MDA-MB-231; experiment: cell viability relative to vehicle unstimulated control (fraction); higher = more viable cells; conditions: pre-treatment time: 18 h then 24 h IFNg/TNF
# [2] = test system: MDA-MB-231; experiment: kynurenine production, fold change vs DMSO IFNg/TNF control; higher = more kynurenine produced (less inhibition); conditions: pre-treatment time: 18 h then 24 h IFNg/TNF
# Outline: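 MDA-MB-231 cells (7 × 10^4/well, 96-well plates, seeded 24 h earlier) were pre-treated 18 h with each natural product in 0.1% DMSO, then stimulated 24 h with IFNγ (1 U/ml) and TNF (6.25 ng/ml) at 37°C. Supernatant kynurenine was read at 492 nm after trichloroacetic acid and p-dimethylaminobenzaldehyde treatment, against 0–100 μM standards. Kynurenine production is the fold change over cytokine-stimulated vehicle wells on the same plate, averaged over duplicate plates in the first screening round.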
# 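Throughout, for cell viability relative to vehicle unstimulated control: viability of the cells left after supernatant collection, read with Deep Blue dye added for 4 h, as absorbance at 570 nm minus 600 nm.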
SMILES,cell viability [1],kynurenine production [2]
C=C[C@]1(C)C[C@@H](OC(=O)CO)[C@]2(C)[C@H](C)CC[C@]3(CCC(=O)[C@@H]32)[C@@H](C)[C@@H]1O [Pleuromutilin] (compound dose: 10 uM),1.01 ± 0.057,0.861 ± 0.094
O=C(O)c1cncc(C(=O)O)c1 [3-5-pyridinedicarboxylic acid] (compound dose: 10 uM),1.04 ± 0.044,0.983 ± 0.025
C[C@H]1[C@H](C)CC[C@]2(C(=O)O)CC[C@]3(C)C(=CC[C@@H]4[C@@]5(C)CCC(=O)C(C)(C)[C@@H]5CC[C@]43C)[C@H]12 [Ursonic acid] (compound dose: 10 uM),0.9233 ± 0.0046,0.733 ± 0.12
CC(C)c1ccc2c(c1)CC[C@H]1[C@](C)(C(=O)O)CCC[C@]21C [Dehydroabietic acid] (compound dose: 10 uM),1.008 ± 0.0086,0.713 ± 0.23
CC(CC(=O)C[C@@H](C)[C@H]1CC(=O)[C@@]2(C)C3=C(C(=O)C[C@]12C)[C@@]1(C)CC[C@H](O)C(C)(C)[C@@H]1C[C@@H]3O)C(=O)O (some centres undefined) [Ganoderic acid B] (compound dose: 10 uM),0.95 ± 0.032,0.774 ± 0.18
C[C@H](CC[C@@H](O[C@@H]1O[C@H](CO)[C@@H](O)[C@H](O)[C@H]1O)C(C)(C)O)[C@H]1CC[C@@]2(C)[C@@H]3CC=C4[C@@H](CC[C@H](O[C@@H]5O[C@H](CO)[C@@H](O)[C@H](O)[C@H]5O)C4(C)C)[C@]3(C)[C@H](O)C[C@]12C [Mogroside IIe] (compound dose: 10 uM),0.984 ± 0.089,0.934 ± 0.29
C=C(C)[C@@H]1CC=C(CO)CC1 [(S)-(-)-Perillyl alcohol] (compound dose: 10 uM),0.984 ± 0.02,1.19 ± 0.25
CC(=O)O[C@]12C[C@H](C)[C@H](OC(=O)/C=C/c3ccccc3)[C@@H]1/C=C(/CO)CC[C@H]1[C@@H](/C=C(\C)C2=O)C1(C)C [Euphorbia factor L22] (compound dose: 10 uM),1.11 ± 0.047,0.964 ± 0.092
CC[C@@H](C(=O)[C@@H](C)[C@@H](O)[C@H](C)CCc1ccc(C)c(O)c1C(=O)O)[C@H]1O[C@](CC)([C@H]2CC[C@](O)(CC)[C@H](C)O2)C[C@@H]1C [Lasalocid] (compound dose: 10 uM),0.877 ± 0.017,0.509 ± 0.022
COC(=O)C1=CO[C@@H](O[C@@H]2O[C@H](CO[C@@H]3O[C@H](CO)[C@@H](O)[C@H](O)[C@H]3O)[C@@H](O)[C@H](O)[C@H]2O)[C@@H]2C(CO)=CC[C@H]12 [Genipin 1-β-D-gentiobioside] (compound dose: 10 uM),0.849 ± 0.014,0.718 ± 0.24
O=C(O)/C=C/c1ccccc1 [Trans-cinnamic acid] (compound dose: 10 uM),1.02 ± 0.019,0.882 ± 0.022
O=C1C[C@@H](O[C@@H]2O[C@H](CO)[C@@H](O)[C@H](O)[C@H]2O)CO1 [Kinsenoside] (compound dose: 10 uM),0.971 ± 0.18,1.01 ± 0.34
C[C@H](CC[C@@H](O[C@@H]1O[C@H](CO[C@@H]2O[C@H](CO)[C@@H](O)[C@H](O)[C@H]2O)[C@@H](O)[C@H](O)[C@H]1O[C@@H]1O[C@H](CO)[C@@H](O)[C@H](O)[C@H]1O)C(C)(C)O)[C@H]1CC[C@@]2(C)[C@@H]3CC=C4[C@@H](CC[C@H](O[C@@H]5O[C@H](CO[C@@H]6O[C@H](CO)[C@@H](O)[C@H](O)[C@H]6O)[C@@H](O)[C@H](O)[C@H]5O)C4(C)C)[C@]3(C)[C@H](O)C[C@]12C [Mogroside V] (compound dose: 10 uM),0.989 ± 0.021,0.968 ± 0.19
C[C@@H]1O[C@@H](OC[C@H]2O[C@@H](Oc3c(-c4ccc(O)cc4)oc4cc(O)cc(O)c4c3=O)[C@H](O)[C@@H](O)[C@@H]2O)[C@H](O)[C@H](O)[C@H]1O [Kaempferol 3-rutinoside] (compound dose: 10 uM),1.1 ± 0.14,0.955 ± 0.049
C[C@@H]1O[C@@H](O[C@H]2[C@H](Oc3cc(O)c4c(c3)O[C@H](c3ccc(O)cc3)CC4=O)O[C@H](CO)[C@@H](O)[C@@H]2O)[C@H](O)[C@H](O)[C@H]1O [Naringin] (compound dose: 10 uM),1.02 ± 0.015,1.15 ± 0.036
CC(=O)OC(CC12C3C(C(C)C)CCC1(C)C1CCC4(CCCC42)N3C1)C(=O)C1(C)COC2(C)CCC1O2 (centres undefined) [Daphniphylline] (compound dose: 10 uM),1.01 ± 0.027,0.75 ± 0.079

SMILES,cell viability [1],kynurenine production [2]
CC(C)=CCC[C@](C)(O)[C@H]1CC[C@]2(C)[C@@H]1[C@H](O)C[C@@H]1[C@@]3(C)CC[C@H](O)C(C)(C)[C@@H]3[C@@H](O[C@@H]3O[C@H](CO)[C@@H](O)[C@H](O)[C@H]3O[C@@H]3OC[C@@H](O)[C@H](O)[C@H]3O)C[C@]12C [Notoginsenoside R2] (compound dose: 10 uM),1.04 ± 0.031,1.24 ± 0.12
C/C(=C\C(=O)CC(C)C(=O)O)[C@H]1C[C@H](O)[C@@]2(C)C3=C(C(=O)C[C@]12C)[C@@]1(C)CCC(=O)C(C)(C)[C@@H]1C[C@@H]3O (some centres undefined) [Ganoderenic acid A] (compound dose: 10 uM),1.03 ± 0.068,0.817 ± 0.31
C[C@H]1[C@H](C)CC[C@]2(C(=O)O[C@@H]3O[C@H](CO[C@@H]4O[C@H](CO)[C@@H](O[C@@H]5O[C@@H](C)[C@H](O)[C@@H](O)[C@H]5O)[C@H](O)[C@H]4O)[C@@H](O)[C@H](O)[C@H]3O)CC[C@]3(C)C(=CC[C@@H]4[C@@]5(C)C[C@@H](O)[C@H](O)[C@@](C)(CO)[C@@H]5[C@H](O)C[C@]43C)[C@H]12 [Madecassoside] (compound dose: 10 uM),1.03 ± 0.042,0.817 ± 0.099
C[C@@H]1O[C@@H](O[C@H]2[C@H](O[C@H]3CC[C@@]4(C)[C@@H](CC[C@]5(C)[C@@H]4CC=C4[C@@H]6CC(C)(C)CC[C@]6(C(=O)O[C@@H]6O[C@H](CO[C@@H]7O[C@H](CO)[C@@H](O)[C@H](O)[C@H]7O)[C@@H](O)[C@H](O)[C@H]6O)CC[C@]45C)[C@]3(C)CO)OC[C@H](O)[C@@H]2O)[C@H](O)[C@H](O[C@@H]2O[C@H](CO)[C@@H](O)[C@H](O)[C@H]2O)[C@H]1O [Macranthoidin A] (compound dose: 10 uM),0.901 ± 0.011,1.08 ± 0.014
C=C(C)[C@@H]1CC[C@]2(C=O)CC[C@]3(C)[C@H](CC[C@@H]4[C@@]5(C)CC[C@H](O)C(C)(C)[C@@H]5CC[C@]43C)[C@@H]12 [Betulinaldehyde] (compound dose: 10 uM),1.005 ± 0.0091,0.697 ± 0.12
C[C@@H]1CC[C@]2(C(=O)O[C@@H]3O[C@H](CO)[C@@H](O)[C@H](O)[C@H]3O)CC[C@]3(C)C(=CC[C@@H]4[C@@]5(C)CC[C@H](O)[C@](C)(C(=O)O)[C@@H]5CC[C@]43C)[C@@H]2[C@]1(C)O [Ilexsaponin A] (compound dose: 10 uM),1.02 ± 0.016,0.883 ± 0.013
C[C@H](CC[C@@H](O)C(C)(C)O)[C@H]1CC[C@@]2(C)[C@@H]3CC=C4[C@@H](CC[C@H](O[C@@H]5O[C@H](CO)[C@@H](O)[C@H](O)[C@H]5O)C4(C)C)[C@]3(C)[C@H](O)C[C@]12C [Mogroside I E1] (compound dose: 10 uM),0.906 ± 0.15,0.981 ± 0.35
C=C1C[C@@]23CC[C@H]4[C@@](C)(CCC[C@@]4(C)C(=O)O[C@@H]4O[C@H](CO)[C@@H](O)[C@H](O)[C@H]4O)[C@@H]2CC[C@]1(O[C@@H]1O[C@H](CO)[C@@H](O)[C@H](O)[C@H]1O[C@@H]1O[C@H](CO)[C@@H](O)[C@H](O)[C@H]1O)C3 [Stevioside] (compound dose: 10 uM),1.05 ± 0.015,0.959 ± 0.14
C=C1CCC[C@]2(C)C[C@]3(O)OC(=O)C(C)=C3C[C@@H]12 [Atractylenolide III] (compound dose: 10 uM),1.015 ± 0.0091,0.763 ± 0.15
CC(C)=CCCC(C)(OC1OC(CO)C(O)C(O)C1O)C1CCC2(C)C1C(O)CC1C3(C)CC(O)C(OC4OC(CO)C(O)C(O)C4OC4OC(CO)C(O)C(O)C4O)C(C)(C)C3CCC12C (centres undefined) [Gypenoside XLVI] (compound dose: 10 uM),1.03 ± 0.27,0.812 ± 0.16
CC(C)(O)CCC(=O)[C@](C)(O)C1[C@H](O)C[C@@]2(C)[C@@H]3CC=C4[C@@H](C[C@H](O)[C@@H](O)C4(C)C)[C@]3(C)C(=O)C[C@]12C (some centres undefined) [Cucurbitacin IIb] (compound dose: 10 uM),0.943 ± 0.021,0.826 ± 0.27
COc1ccc2c(c1O)-c1c(O)c(OC)cc3c1[C@H](C2)[N+](C)(C)CC3 [Magnoflorine] (compound dose: 10 uM),0.966 ± 0.05,0.937 ± 0.057
COC(=O)C1=CO[C@@H](O[C@@H]2O[C@H](CO)[C@@H](O)[C@H](O)[C@H]2O)[C@@H]2C(COC(C)=O)=C[C@H](O)[C@H]12 [Daphylloside] (compound dose: 10 uM),0.999 ± 0.062,0.888 ± 0.048
C=CCC(=NOS(=O)(=O)O)S[C@@H]1O[C@H](CO)[C@@H](O)[C@H](O)[C@H]1O (stereo in doubt) [Sinigrin] (compound dose: 10 uM),0.933 ± 0.014,1.04 ± 0.14
C=C1[C@H](OC(C)=O)[C@@H](O)[C@@H](OC(=O)c2cccnc2)C(C)(C)/C=C/[C@H](C)[C@H](OC(C)=O)[C@@]2(O)C[C@@](C)(OC(C)=O)[C@H](OC(=O)c3ccccc3)[C@@H]2[C@H]1OC(C)=O [Jatrophane 5] (compound dose: 10 uM),1.12 ± 0.027,0.90473 ± 0.00055
COC(=O)c1cccnc1 [Methyl nicotinate] (compound dose: 10 uM),0.974 ± 0.037,0.874 ± 0.23
